Results filed as inconclusive are left out. The source made the active and inactive calls. Calls come from the whole dose curve; as a rule, active = well fitted inhibition curve with a large enough effect; inconclusive = small, poorly fitted or top-dose-only effect; inactive = no such curve, though single readings can be large or run the other way. Where a SMILES comes first, the peptide text is derived from it. Bridges are numbered along the chain shown (N, C = ends). [ ]: non-standard residue; d: D form. The star is where a group is joined. X1 = CCC(C)C(N)C1=NC(C(=O)*)CS1; dOrn = NCCC[C@@H](N)C(=O)O
The compounds below were run on Zika virus NS2B-NS3 protease (linked construct) (assay: Primary screen NINDS Rhodamine qHTS for Zika virus inhibitors (AID 1347160; note: nearly all actives have a fitted effect of over 55% in size)). Settings: purified NS2B-NS3 protease, Rhodamine110 substrate fluorescence; series mostly up to 57.1 µM; activity change, negative = inhibition: at the top concentration.
How it was run: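 Percent inhibition, normalized to uninhibited and enzyme-free controls, is fitted to a 4-parameter Hill equation. Fluorescence change comes from a 15-min cleavage of 1.5 microM bis-peptide Rhodamine110 substrate by 25 nM linked NS2B-NS3 at room temperature.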
`C=C1CC23CC1(O)CCC2C1=CC2OC(=O)C(C)(C2O)C1C3C(=O)O` (stereo not drawn) was tested, and the “activity change, negative = inhibition” value was 11.2% [at 33.1 µM] (inactive). In the case of `COc1ccc([C@H]2Cc3cccc(O)c3C(=O)O2)cc1`, the “activity change, negative = inhibition” value is reported as 6.44% (inactive). In the case of `COC1=CC(=O)C[C@@H](C)[C@]12Oc1cc(OC)cc(OC)c1C2=O`, the “activity change, negative = inhibition” value is reported as 4% [at 33.1 µM] (inactive). For `CC(C)CNC(=O)/C=C/CCCCc1ccc2c(c1)OCO2`, the “activity change, negative = inhibition” value was -4.59% [at 33.1 µM] (inactive). With `CC1CCC2C(C)(C)C(O)CCC2(C)C12Cc1c(O)cc3c(c1O2)CN(C(CCC(N)=O)C(=O)O)C3=O` (stereo not drawn) the “activity change, negative = inhibition” value was 4.29% [at 33.1 µM] (inactive). In the case of `Nc1nonc1C(=Nc1ccc(F)c(Cl)c1)NO`, the “outcome” value is reported as “inactive”. In the case of `COC1CC(=O)C23C(=O)NC(CC(C)C)C2C(C)C(C)=CC3/C=C(\C)CCC1O` (stereo not drawn), the “activity change, negative = inhibition” value is reported as 5.7% [at 33.1 µM] (inactive). In the case of `CNC(=O)Nc1ccc(OC)c(NC(=O)NC(=O)c2cc(F)c(F)cc2Cl)c1`, the “activity change, negative = inhibition” value is reported as 17.3% (inactive). For `C=CC(C)(O)CO[C@@H]1O[C@H](CO)[C@@H](O)[C@H](O)[C@H]1O` (stereo partly drawn), the “activity change, negative = inhibition” value was -5.47% (inactive). `Nc1ccn([C@@H]2C(F)=C(CO)[C@@H](O)[C@H]2O)c(=O)n1` was tested, and the “activity change, negative = inhibition” value was 23.4% (inactive). In the case of `CC(C)=CCCC1(C)Oc2cc3c(c4c2C2C(O4)C(C)(O)CCC21)CN(C(CCC(=O)O)C(=O)O)C3=O` (stereo not drawn), the “activity change, negative = inhibition” value is reported as 3% [at 33.1 µM] (inactive). With `CC[C@H](/C=C/[C@@H](C)[C@H]1CC[C@H]2[C@@H]3CC=C4C[C@@H](O)CC[C@]4(C)[C@H]3CC[C@]12C)C(C)C` the activity change, negative = inhibition was 7.22% [at 4.91 µM] (inactive). In the case of `CCC(C)C(N)C1=NC(C(=O)N[C@@H](CC(C)C)C(=O)N[C@H](CCC(=O)O)C(=O)N[C@H](C(=O)N[C@H]2CCCCNC(=O)[C@H](CC(N)=O)NC(=O)[C@@H](CC(=O)O)NC(=O)[C@H](Cc3cnc[nH]3)NC(=O)[C@@H](Cc3ccccc3)NC(=O)[C@H]([C@@H](C)CC)NC(=O)[C@@H](CCCN)NC2=O)[C@@H](C)CC)CS1` (stereo partly drawn) (X1-L[dE]IK[dOrn]I[dF]H[dD]N; lactam 4-C), the Potency is reported as “inactive”.
% is set by controls: 0 for no effect and ±100 for the full control effect.
